This note sets out measurements from PubChem BioAssay (NCATS).

Assay [1] can be described thus: Cell Viability - LYMP2-020 (AID 986).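 Note: series mostly up to about 92 µM; plate controls were DMSO only for no effect and tetraoctylammonium bromide at 92 µM for full effect; nearly all actives have a fitted effect of over 55% in size.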 In short, it runs like this: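 qHTS, 2500 cells/well; 5 hr then 24 hr compound exposure, 37 C; CellTiter-Glo luminescence after 30 min RT; ATP decrease taken as cytotoxicity; AC50 via Hill equation; tetraoctylammonium bromide positive control.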
Assay [2] in a line: Cell Viability - LYMP2-022 (AID 987).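 Note: 0% = DMSO alone and full effect = tetraoctylammonium bromide at 92 µM; nearly all actives have a fitted effect of over 55% in size.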 In short, it runs like this:
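Luminescent ATP read-out (CellTiter-Glo, 30 min, RT) after 24 hr, 37 C compound exposure of 2500 human lymphoblastoid cells/well in complete medium. Cytotoxicity taken as concentration-dependent ATP loss; AC50 from standard Hill equation.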

Assay [3] in a line: Cell Viability - LYMP2-024 (AID 988).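 Note: plate controls were DMSO only for no effect and 92 µM tetraoctylammonium bromide for full effect; nearly all actives have a fitted effect of over 60% in size.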 A digest of the protocol: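 ATP-based luminescence (CellTiter-Glo, 30 min RT) after 24 h compound exposure at 37 C of 2500 lymphoblastoid cells/well; decrease in ATP taken as cytotoxicity. qHTS concentration-response fitted to standard Hill equation for AC50.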
The nature of assay [4]: Cell Viability - LYMP2-026 (AID 989). Note: % is set by controls: 0 for no effect and ±100 for the full control effect; nearly all actives have a fitted effect of over 50% in size. A digest of the protocol: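 qHTS cytotoxicity: 2500 cells/well, 5 hr 37 C, compound 24 hr 37 C, CellTiter-Glo 30 min RT, luminescence. Tetraoctylammonium bromide positive control. AC50 via standard Hill fit.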
Assay [5] in a line: Cell Viability - LYMP1-002 - Assay at 24 hr (AID 993). Note: % is set by controls: 0 for no effect and ±100 for the full control effect. In short, it runs like this: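 CellTiter-Glo luminescence (intracellular ATP) after 24 h compound exposure, 37 C, in LYMP1-002 human lymphoblastoid cells; decreased ATP taken as cytotoxicity. AC50 from standard Hill fit of concentration-response curves.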
Assay [6] can be described thus: Cell Viability - LYMP1-002 - Assay at 40 hr (AID 994).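 Note: 0% = DMSO only and full inhibition = 92 µM tetraoctylammonium bromide; nearly all actives have a fitted effect of over 60% in size.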 A digest of the protocol: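 qHTS cytotoxicity; 2500 cells/well, 5 hr 37 C settle, compound 40 hr 37 C. CellTiter-Glo, 30 min RT, luminescence (ATP). Concentration-response, Hill fit → AC50. Pos. ctrl tetraoctylammonium bromide.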
The nature of assay [7]: qHTS Assay for Identification of Small Molecule Inducers of Hypoxia Response (AID 2120; active = well fitted curve in the direction sought with a large enough effect in the signal ratio, with a control signal flat, not every such curve was filed as active; the % refers to the signal ratio; note: 0% is about no effect). A digest of the protocol:
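Read-out: CCF4 FRET emission ratio 460nm/530nm (excitation 405nm), converted to %Activity, with AC50 fitted across a compound titration. ME-180 cells carried an HRE-driven beta-lactamase reporter; compound exposure 17 h, 37 degrees C.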

The target in assay [8] is Bile acid receptor (Homo sapiens) (UniProt Q96RI1). The experiment in a line: qHTS assay for small molecule antagonists of farnesoid X receptor signaling (AID 588526; calls by dose curve; note: % is set by controls: 0 for no effect and ±100 for the full control effect). A digest of the protocol: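 Concentration-response titrations were fitted to the Hill equation for half-maximal inhibition and maximal response, with data normalised to 50 uM chenodeoxycholic acid and DMSO control wells. Cells: FXR-UAS-bla HEK293T, dialyzed FBS.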
Bile acid receptor (Homo sapiens), sequence (Q96RI1 whole entry, looked up): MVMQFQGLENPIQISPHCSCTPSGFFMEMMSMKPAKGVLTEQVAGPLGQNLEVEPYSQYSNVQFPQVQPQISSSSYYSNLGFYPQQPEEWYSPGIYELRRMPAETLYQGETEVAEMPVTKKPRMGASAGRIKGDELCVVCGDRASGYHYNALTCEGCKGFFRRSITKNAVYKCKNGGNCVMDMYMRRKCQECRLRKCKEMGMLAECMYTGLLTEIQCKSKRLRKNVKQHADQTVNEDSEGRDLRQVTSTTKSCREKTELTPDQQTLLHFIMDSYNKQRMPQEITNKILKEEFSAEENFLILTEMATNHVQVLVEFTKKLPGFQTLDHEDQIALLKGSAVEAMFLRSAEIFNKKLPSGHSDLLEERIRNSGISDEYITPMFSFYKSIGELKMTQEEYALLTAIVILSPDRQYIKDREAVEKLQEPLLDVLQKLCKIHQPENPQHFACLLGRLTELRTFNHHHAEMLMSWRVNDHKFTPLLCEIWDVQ

The target of assay [9] is Peroxisome proliferator-activated receptor gamma (Homo sapiens) (UniProt P37231). Description: qHTS assay for small molecule agonists of peroxisome proliferator-activated receptor gamma signaling (AID 588536; active = well fitted curve in the direction sought with a large enough effect in the signal ratio, with a control signal flat, not every such curve was filed as active; the % refers to the signal ratio;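 note: 0% = DMSO basal wells and 100% = rosiglitazone at 2 µM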). In short, it runs like this:
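This is an agonist-mode beta-lactamase reporter assay in HEK293 PPAR-gamma-UAS-bla cells with 1% charcoal/dextran FBS. Compound titrations ran 16 h at 37 C before CCF4 detection. EC50 and efficacy are Hill fits scaled to 2 uM rosiglitazone (100%) and DMSO basal.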

The target is the same in assay [10]. The experiment in a line: qHTS assay for small molecule antagonists of peroxisome proliferator-activated receptor gamma signaling (AID 588537; active = well fitted inhibition curve with a large enough effect in the signal ratio, with a control signal flat, not every such curve was filed as active; the % refers to the signal ratio;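 note: reporter cells co-stimulated with 50 nM rosiglitazone agonist during compound treatment; % of control where 0% means no effect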). A digest of the protocol: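 HEK293 cells, PPAR-gamma-UAS-bla, 3000/well. Pre-incubation 6-6.5 h, 37 C. Compound titration with rosiglitazone 50 nM final, 16 h. CCF4 dye, 2 h RT, dual-emission fluorescence.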
Assay [11] deals with Vitamin D3 receptor (Homo sapiens) (UniProt P11473). Description: qHTS assay for small molecule antagonists of vitamin D receptor signaling (AID 588541; calls by dose curve;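 note: receptor activated by calcitriol during compound treatment; series mostly up to about 77 µM; % is set by controls: 0 for no effect and ±100 for the full control effect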). A digest of the protocol:
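VDR-UAS-bla HEK293T cells (2000/well, 2% charcoal-stripped FBS) were treated with titrated compounds plus 1-alpha,25-dihydroxyvitamin D3 (50 nM or 3 nM final) for 16 h at 37 C. CCF4 beta-lactamase fluorescence was read; Hill fits gave IC50.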

Assay [12] shares this target. The experiment in a line: qHTS assay for small molecule agonists of vitamin D receptor signaling (AID 588543; calls by dose curve;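 note: 0% = DMSO basal and 100% = reference agonist control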). In short, it runs like this:
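VDR-UAS-bla HEK293T cells, 2000/well, 2% charcoal-stripped FBS; compound titration 16 h at 37 C; CCF4 beta-lactamase ratio read. Normalized to 50 nM 1-alpha,25-dihydroxyvitamin D3 (100%) and DMSO; Hill fit gives EC50, efficacy.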

In assay [13] the target is Glucocorticoid receptor (Homo sapiens) (UniProt P04150). Description: qHTS assay for small molecule agonists of glucocorticoid receptor signaling (AID 588532; active = well fitted curve in the direction sought with a large enough effect in the signal ratio, with a control signal flat; the % refers to the signal ratio;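 note: 100% = dexamethasone at 0.1 µM and 0% = DMSO only wells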). The settings on record: HeLa MMTV-bla, beta-lactamase ratio, agonist, 18 h; stronger effect = higher value; percent of dexamethasone control, DMSO zero. A digest of the protocol: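 Titration series, up to 92 uM, applied to GRE-bla HeLa cells for 18 h at 37 C. Detection by CCF4 FRET substrate after 2 h at RT.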
Glucocorticoid receptor (Homo sapiens), sequence (P04150 whole entry, looked up): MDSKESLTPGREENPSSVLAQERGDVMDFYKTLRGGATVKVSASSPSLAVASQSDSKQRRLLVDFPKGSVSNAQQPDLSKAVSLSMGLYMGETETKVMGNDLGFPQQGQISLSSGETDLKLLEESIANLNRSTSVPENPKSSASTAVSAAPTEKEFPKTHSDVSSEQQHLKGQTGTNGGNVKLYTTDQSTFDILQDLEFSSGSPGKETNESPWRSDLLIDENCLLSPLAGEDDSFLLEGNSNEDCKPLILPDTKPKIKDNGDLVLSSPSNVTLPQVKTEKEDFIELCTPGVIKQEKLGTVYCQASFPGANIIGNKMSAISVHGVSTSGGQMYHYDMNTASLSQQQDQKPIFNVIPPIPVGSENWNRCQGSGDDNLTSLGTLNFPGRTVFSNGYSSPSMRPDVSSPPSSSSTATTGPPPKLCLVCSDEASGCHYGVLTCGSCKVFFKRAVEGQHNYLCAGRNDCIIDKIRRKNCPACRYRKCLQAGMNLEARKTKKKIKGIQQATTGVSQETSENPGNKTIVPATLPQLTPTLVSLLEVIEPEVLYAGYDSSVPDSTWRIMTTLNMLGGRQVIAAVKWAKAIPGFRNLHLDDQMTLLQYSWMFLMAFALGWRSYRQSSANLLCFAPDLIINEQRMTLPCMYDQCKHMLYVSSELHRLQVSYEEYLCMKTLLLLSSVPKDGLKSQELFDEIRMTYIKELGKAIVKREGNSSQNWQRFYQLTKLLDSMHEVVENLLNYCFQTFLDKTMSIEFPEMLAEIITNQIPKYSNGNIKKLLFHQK

For assay [14] the target is unchanged. Description: qHTS assay for small molecule antagonists of glucocorticoid receptor signaling (AID 588533; active = well fitted inhibition curve with a large enough effect in the signal ratio, with a control signal flat, not every such curve was filed as active; the % refers to the signal ratio;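 note: cells stimulated with 2 nM dexamethasone as agonist; % is set by controls: 0 for no effect and ±100 for the full control effect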). In short, it runs like this:
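Antagonist-mode qHTS: compound titrations added to GRE-bla HeLa cells, then dexamethasone 2 nM final; 18 h, 37 C. CCF4 FRET fluorescence normalized to dexamethasone and DMSO; IC50 from Hill fit.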

A short description of assay [15]: qHTS assay for small molecule antagonists of peroxisome proliferator-activated receptor delta signaling (AID 588535; active = well fitted inhibition curve with a large enough effect in the signal ratio, with a control signal flat, not every such curve was filed as active; the % refers to the signal ratio;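 for max response: cells co-treated with a PPAR-delta agonist as stimulator during compound exposure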). The settings on record: HEK293T PPARd-UAS-bla, beta-lactamase FRET ratio, 18 h; 460 nm channel. In short, it runs like this: (§1)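 Compounds tested in titration on PPAR-delta-UAS-bla HEK293T cells grown in charcoal/dextran-stripped serum (2%); beta-lactamase activity read via CCF4 emission at 460 and 530 nm.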

The target in assay [16] is Peroxisome proliferator-activated receptor delta (Homo sapiens) (UniProt Q03181). The assay is described as above. In short, it runs like this: as §1
Peroxisome proliferator-activated receptor delta (Homo sapiens), sequence (Q03181 whole entry, looked up): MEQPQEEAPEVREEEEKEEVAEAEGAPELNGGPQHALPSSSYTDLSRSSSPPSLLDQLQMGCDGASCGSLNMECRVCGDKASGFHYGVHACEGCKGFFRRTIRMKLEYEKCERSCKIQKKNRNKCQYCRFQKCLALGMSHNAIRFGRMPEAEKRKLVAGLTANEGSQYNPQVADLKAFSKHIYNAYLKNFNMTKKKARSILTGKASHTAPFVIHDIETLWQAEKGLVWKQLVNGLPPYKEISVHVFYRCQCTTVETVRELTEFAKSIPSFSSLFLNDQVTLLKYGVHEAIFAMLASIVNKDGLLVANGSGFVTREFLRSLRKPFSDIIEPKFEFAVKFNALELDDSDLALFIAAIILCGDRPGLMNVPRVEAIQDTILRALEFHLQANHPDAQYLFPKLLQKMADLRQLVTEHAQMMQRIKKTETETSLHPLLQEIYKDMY

Inconclusive results are not listed. Calls of active or inactive are those of the source. Unless noted, calls come from the whole dose curve; as a rule, active = well fitted cell-killing curve with a large enough effect; inconclusive = small, poorly fitted or top-dose-only effect; inactive = flat fitted curve, though single readings scatter.

Peroxisome proliferator-activated receptor gamma (Homo sapiens), sequence (P37231 whole entry, looked up): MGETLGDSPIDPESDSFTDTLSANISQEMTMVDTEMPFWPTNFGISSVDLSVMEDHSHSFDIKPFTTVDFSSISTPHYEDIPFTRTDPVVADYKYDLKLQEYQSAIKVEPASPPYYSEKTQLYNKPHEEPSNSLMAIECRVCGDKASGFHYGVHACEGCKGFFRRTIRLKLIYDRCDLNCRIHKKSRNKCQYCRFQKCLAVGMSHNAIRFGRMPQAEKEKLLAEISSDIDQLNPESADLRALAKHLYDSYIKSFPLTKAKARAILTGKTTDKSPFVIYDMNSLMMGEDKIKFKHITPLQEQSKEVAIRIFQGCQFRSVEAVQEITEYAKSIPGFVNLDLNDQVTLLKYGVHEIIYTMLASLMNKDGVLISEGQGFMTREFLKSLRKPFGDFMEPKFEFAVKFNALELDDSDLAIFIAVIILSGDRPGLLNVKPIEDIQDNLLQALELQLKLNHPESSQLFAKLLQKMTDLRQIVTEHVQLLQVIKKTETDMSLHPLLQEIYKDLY
Vitamin D3 receptor (Homo sapiens), sequence (P11473 whole entry, looked up): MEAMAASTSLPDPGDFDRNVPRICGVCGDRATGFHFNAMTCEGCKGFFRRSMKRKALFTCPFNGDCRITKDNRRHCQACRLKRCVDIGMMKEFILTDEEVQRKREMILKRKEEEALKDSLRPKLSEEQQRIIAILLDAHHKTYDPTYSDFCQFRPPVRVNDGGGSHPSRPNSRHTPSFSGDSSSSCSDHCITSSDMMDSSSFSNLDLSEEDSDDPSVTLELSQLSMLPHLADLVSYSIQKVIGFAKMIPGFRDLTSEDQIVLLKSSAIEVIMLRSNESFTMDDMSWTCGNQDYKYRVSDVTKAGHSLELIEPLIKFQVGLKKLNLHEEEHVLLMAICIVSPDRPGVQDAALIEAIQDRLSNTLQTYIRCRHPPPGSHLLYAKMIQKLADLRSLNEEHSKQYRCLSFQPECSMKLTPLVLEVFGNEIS

As to `c1ccc2[nH]cnc2c1`, the Potency result in assay [1], in assay [2], in [3], in [5] and in [6] was “inactive” in each case. The result in assay [4], in assay [7], in [8], in assay [9], in [10] and in [11] was inactive. In assay [12], the result was inactive.

On to `N#Cc1ccccc1`, for which the Potency entry in [1], in [2], in assay [5] and in assay [6] was “inactive” each time. Also, the outcome in [4], in assay [7], in assay [8], in assay [14], in assay [9] and in [10] was inactive. The call in assay [11] and in [12] was inactive. In addition, in [13], the activation was 4.79% (inactive). The max response in assay [15] is -16.3%.

Turning to `Cc1ccccc1Br`, the Potency entry in [1], in assay [2], in [3] and in [6] was “inactive” throughout. Besides, the outcome in [4], in [7], in assay [8], in assay [9], in assay [11] and in [12] was inactive.

Regarding `O=[N+]([O-])c1ccccc1CCO`, the Potency result in assay [1], in assay [2], in [3], in [5], in assay [6] and in [16] was “inactive” each time. Moreover, the molecule was called inactive in assay [4], in [7], in assay [14], in assay [9], in assay [11] and in assay [12]. Moreover, in assay [13], the activation was 3.95% (inactive). Further, the max response in assay [15] is -6.01%.

Turning to `CC(C)Cc1nccs1`, the Potency result in assay [1], in assay [2], in assay [3], in assay [5] and in assay [6] was “inactive” throughout. The molecule was called inactive in assay [4], in assay [7], in assay [8], in assay [9], in assay [11] and in [12].

In the case of `Cc1ccc(C(=O)O)cc1`, the Potency result in assay [1], in assay [2], in assay [3] and in assay [6] was “inactive” in each case. The result in assay [4], in [7], in [8] and in assay [9] was inactive.

`Nc1c(Cl)cc(Cl)cc1Cl`: the Potency entry in [1], in [2], in assay [3], in assay [5], in [6] and in assay [16] was “inactive” throughout. Further, the result in [4], in assay [7], in assay [8], in assay [14], in assay [10] and in assay [11] was inactive. For the same molecule, the molecule was classed as inactive in [12]. In addition, the max response in assay [15] is 1.78%.

As to `O=C(O)CNC(=O)c1ccc([N+](=O)[O-])cc1`, the Potency entry in assay [1], in assay [3], in assay [5], in [6] and in [16] was “inactive” each time. Further, the molecule was called inactive in assay [4], in assay [7], in assay [8], in assay [9], in assay [11] and in assay [12]. Further, the max response in assay [15] was 53.5%.

With `CC(C)(C)OC=O`, the Potency result in assay [5] and in assay [6] was “inactive” in each case. Also, the molecule was classed as inactive in assay [7], in assay [8], in [9], in assay [10], in assay [11] and in assay [12].

`CN(C)c1cccc(O)c1`: the Potency entry in assay [1], in assay [2], in assay [5], in assay [6] and in assay [16] was “inactive” throughout. Also, the molecule was called inactive in [4], in [7], in assay [14], in assay [9], in assay [11] and in assay [12]. In assay [13], the activation was -1.05% (inactive). Besides, the max response in assay [15] is -10%.

For `O=C(O)c1c(Cl)cccc1Cl`, the Potency result in [1], in assay [2], in assay [3], in [5] and in [6] was “inactive” each time. Further, the molecule was called inactive in assay [4], in assay [7], in [8], in assay [9] and in [10].

With `NC=O`, the Potency result in [1], in assay [2], in [3] and in [6] was “inactive” throughout. The outcome in assay [4], in assay [7], in assay [8], in [9], in [11] and in [12] was inactive.

With `COc1ccccc1[N+](=O)[O-]`, the Potency result in [1], in [2], in assay [3], in assay [5] and in assay [6] was “inactive” throughout. For the same molecule, the call in assay [7], in [8], in assay [11] and in assay [12] was inactive.

For the molecule `CCCCC=O`, the Potency result in assay [1], in [2], in [3], in assay [5] and in [6] was “inactive” each time. Also, the molecule was called inactive in assay [4], in [7], in assay [8], in assay [14], in [11] and in assay [12]. For the same molecule, the activation in assay [13] is -0.364% (inactive).

`Clc1ccccn1`: the Potency result in [1], in assay [2], in assay [3], in assay [5], in [6] and in assay [16] was “inactive” in each case. Moreover, the call in assay [4], in assay [7], in assay [8], in assay [11] and in assay [12] was inactive. The max response in assay [15] was 26.1%.

As for `C1CCCC1`, the Potency result in assay [1], in [2], in assay [5] and in [6] was “inactive” throughout. Moreover, the molecule was classed as inactive in assay [4], in assay [7], in [14], in assay [9], in assay [10] and in assay [11]. Besides, in assay [12], the result was inactive. In addition, the activation in assay [13] was 2.06% (inactive).

Take `CCCCOCCOCCOCCCC`: the Potency entry in assay [1], in assay [2], in assay [3] and in assay [6] was “inactive” throughout. Moreover, the result in assay [4], in [7], in assay [8], in [14], in [9] and in assay [10] was inactive. In addition, in [13], the activation is 9.2% (inactive).

Regarding `C=Cc1ccccn1`, the Potency result in assay [1], in assay [2], in assay [3], in assay [5] and in assay [6] was “inactive” in each case. The result in [4], in assay [7], in assay [14], in assay [9], in assay [10] and in [11] was inactive. In assay [12], the molecule was called inactive. In addition, in assay [13], the activation is -3.05% (inactive).

Consider `CCC(=O)/C=C/C1C(C)=CCCC1(C)C` (stereo not drawn), for which the Potency entry in assay [1], in [5], in [6] and in assay [16] was “inactive” each time. Further, the result in [4], in assay [7], in [8], in assay [9], in assay [10] and in [11] was inactive. The call in [12] was inactive. The activation in assay [13] was -2.65% (inactive). Moreover, the max response in assay [15] came out at 2.01%.
